Measured values reported in PubChem BioAssay (Tox21).
Inconclusive results are not listed. Where a call stands in place of a potency, no number is given. Active and inactive are the calls of the source. The call rests on the fitted dose curve; in most records, active means well fitted inhibition curve with a large enough effect in the repeat runs; inconclusive means weak or mixed curves; inactive means no such curve, though single readings can be large or run the other way.

assay: qHTS assay to identify small molecule antagonists of the estrogen related receptor (ERR) signaling pathway from Tox21 library (AID 1224848); settings: ERR reporter cell line, luciferase antagonist mode, 18 h; series mostly up to 92.4 µM; further: nearly all actives have a fitted effect of over 50% in size
Source text: U.S. Tox21 Program National Center for Advancing Translational Sciences [NCATS] NIH Chemical Genomics Center [NCGC] U.S. Environmental Protection Agency [EPA] National Institutes of Environmental Health Sciences [NIEHS] National Toxicology Program [NTP] U.S. Food and Drug Administration [FDA] Tox21 Assay Overview: Estrogen related receptors (ERRs), the first orphan nuclear receptors discovered, play an important role in the control of cellular energy metabolism. ERRs are required for high-energy production in response to the environmental challenges. ERR-alpha was also identified as an adverse marker for breast cancer progression; ERR-alpha-positive tumors have a poor prognosis. To screen and to identify environmental compounds that perturb the ERR signaling pathways could provide valuable information for potential therapeutic or preventive measures in the treatment of metabolic disease. For identifying ERR antagonists, ERR cell line (provided by NTP) has been used to screen Tox21 10K library.
Tox21 Assay Protocol Summary: The ERR cells were dispensed at 2,000 cells/5 ul/well in 1536-well white plates using a Multidrop dispenser. After the assay plates were incubated at a 37 C/5% CO2 incubator for 6 hours, 23 nL of compounds dissolved in DMSO, positive and negative controls or DMSO only was transferred to the assay plate by a pin tool. The plates were incubated at 37 C for 18 hours. 4 ul/well of One-Glo reagent was added into the assay plates using a Flying Reagent Dispenser. After 30-minute incubation at room temperature, the luminescence intensity in the plates was measured using a ViewLux plate reader.
Potency means the concentration at half of the fitted maximal effect.

Row | Structure (SMILES) | Potency
1 | CC#N | inactive
2 | Cc1oc(C)c(C(=O)Nc2ccccc2)c1C | 17.2 µM (active)
3 | CO[C@@]12[C@H](COC(N)=O)C3=C(C(=O)C(C)=C(N)C3=O)N1C[C@@H]1N[C@@H]12 | 8.41 µM (active)
4 | O=C1NCCN1 | inactive
5 | CCOC(=O)c1ccccc1OC | inactive
6 | CSc1ccc(Oc2ccc(S(N)(=O)=O)cc2CN(C)C)cc1C | 5.45 µM (active)
7 | CC(=O)CC(c1ccc([N+](=O)[O-])cc1)c1c(O)c2ccccc2oc1=O (stereo not given) | inactive
8 | OC/C(Br)=C(\Br)CO | inactive
9 | C[N+]1(C)CCC(=C(c2ccccc2)c2ccccc2)CC1 | inactive
10 | CNC(=O)N(c1ccccc1)c1ccccc1 | inactive
11 | CCN(Cc1cccc(S(=O)(=O)O)c1)c1ccc(C(=C2C=CC(=[N+](CC)Cc3cccc(S(=O)(=O)[O-])c3)C=C2)c2ccccc2)cc1 | inactive
12 | NCC1CCCC(CN)C1 (stereo not given) | inactive
13 | COc1cc2[nH]c(=O)[nH]c(=O)c2cc1OC | inactive
14 | Cc1nccn1-c1ccc(Sc2cccc(C3(C(N)=O)CCOCC3)c2)cc1 | 1.37 µM (active)
15 | CC1(C)O[C@@H]2C[C@H]3[C@@H]4CCC5=CC(=O)C=C[C@]5(C)[C@H]4[C@@H](O)C[C@]3(C)[C@]2(C(=O)CO)O1 | inactive
16 | CC1(C)C(=O)N(Br)C(=O)N1Cl | inactive
17 | CCOC(=O)CC(=O)C(=O)OCC | 27.3 µM (active)
18 | CCOC(=O)[C@@H](C)Oc1ccc(Oc2nc3ccc(Cl)cc3o2)cc1 | 48.6 µM (active)
19 | CCCCCCCCCCCC(=O)[O][Sn]([CH2]CCC)([CH2]CCC)[O]C(=O)CCCCCCCCCCC | inactive
20 | c1cnc2c(n1)CCCC2 | inactive

Row | Structure (SMILES) | Potency
21 | CC(C)CCCCCOC(=O)CCCCC(=O)OCCCCCC(C)C | inactive
22 | COC(=O)Nc1nc2ccc(C(=O)c3cccs3)cc2[nH]1 | inactive
23 | CO[C@H]1O[C@H](CO)[C@@H](O)[C@H](O)[C@H]1O | inactive
24 | CCNC(=O)N1CCN(CCCC(c2ccc(F)cc2)c2ccc(F)cc2)CC1 | 7.5 µM (active)
25 | O=[N+]([O-])c1cccc(S(=O)(=O)NCCNS(=O)(=O)c2cccc([N+](=O)[O-])c2)c1 | inactive
26 | O=C(O)Cc1ccc(-c2ccccc2)cc1 | inactive
27 | Cc1ccc(S(=O)(=O)NC2CCCCC2)cc1 | 27.1 µM (active)
28 | c1cc[c]([Bi]([c]2ccccc2)[c]2ccccc2)cc1 | 61.1 µM (active)
29 | O=C(Nc1ccccc1)Nc1ccccc1 | inactive
30 | NC(=O)Nc1ccc(Cl)c(Cl)c1 | inactive
31 | CCC(=O)Oc1ccc(/C(CC)=C(\CC)c2ccc(OC(=O)CC)cc2)cc1 | 27.3 µM (active)
32 | N#C[C@@H]1C[C@@H]2C[C@@H]2N1C(=O)[C@@H](N)C12CC3CC(CC(O)(C3)C1)C2 | inactive
33 | CCCCC(=O)O[C@]1(C(=O)CO)[C@@H](C)C[C@H]2[C@@H]3CCC4=CC(=O)C=C[C@]4(C)[C@@]3(F)[C@@H](O)C[C@@]21C | 54.5 µM (active)
34 | O=C(NCCCN1CCOCC1)c1ccc(Cl)cc1 | inactive
35 | COCCOC | 1.46 µM (active)
36 | CCC(C)=O | inactive
37 | Cc1nc2ccccc2s1 | inactive
38 | C1COCO1 | inactive
39 | C[C@]12CCC(=O)C=C1C=C[C@@H]1[C@@H]2CC[C@@]2(C)[C@H]1CC[C@@]21CCC(=O)O1 | 23.7 µM (active)
40 | COC(=O)c1cc(S(N)(=O)=O)ccc1OC | inactive
